Assay outcomes as filed in PubChem.
A selection: hits, their analogues and other compounds. The true share with any hit is near 1.9%.
15-hLO inh = qHTS Assay for Inhibitors of 15-hLO (15-human lipoxygenase). Polyunsaturated fatty acid lipoxygenase ALOX15 (Homo sapiens), P16050. purified 15hLO-1, xylenol orange hydroperoxide absorbance. Potency, µM (highest dose often 57.1 µM), actives largely listed as inhibitors. actives 1.4% (n = 74,000). AID 887, 2007; further: nearly all actives have a fitted effect of over 55% in size
Target sequence (P16050 whole entry, looked up): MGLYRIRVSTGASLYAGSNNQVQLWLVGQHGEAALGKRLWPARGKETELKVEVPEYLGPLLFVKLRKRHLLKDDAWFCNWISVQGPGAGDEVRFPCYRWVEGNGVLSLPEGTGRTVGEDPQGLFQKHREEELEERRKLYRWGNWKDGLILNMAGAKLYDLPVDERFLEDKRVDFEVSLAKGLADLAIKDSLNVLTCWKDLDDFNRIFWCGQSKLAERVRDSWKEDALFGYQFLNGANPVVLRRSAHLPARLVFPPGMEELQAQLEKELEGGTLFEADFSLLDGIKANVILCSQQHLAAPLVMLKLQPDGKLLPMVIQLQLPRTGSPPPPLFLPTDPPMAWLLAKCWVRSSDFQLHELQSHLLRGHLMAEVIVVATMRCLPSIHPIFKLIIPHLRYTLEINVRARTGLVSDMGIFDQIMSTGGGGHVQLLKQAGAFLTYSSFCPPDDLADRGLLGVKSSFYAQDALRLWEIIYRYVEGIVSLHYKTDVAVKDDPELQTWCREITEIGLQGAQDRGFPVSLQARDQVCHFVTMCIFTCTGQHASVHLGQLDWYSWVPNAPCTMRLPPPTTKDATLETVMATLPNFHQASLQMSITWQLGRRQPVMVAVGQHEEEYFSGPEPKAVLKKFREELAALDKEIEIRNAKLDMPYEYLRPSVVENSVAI
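Inhibition is scored from a chromogenic endpoint. After 15 min enzyme-compound contact, arachidonic acid (50 uM final) reacts 6 min with 40 nM 15hLO-1 at room temperature, then Fe-XO reagent is added for 30 min and absorbance ratio recorded.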
BRCT inh red = qHTS Assay for Inhibitors of BRCT-Phosphoprotein Interaction (Red Fluorophore); Breast cancer type 1 susceptibility protein (Homo sapiens), P38398; BRCT-phosphopeptide binding, red fluorescence polarization; Potency, µM (titrated, usually from 76.9 µM), usual class: inhibitors; actives 0.03% (n = 75,000)
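Fluorescence polarization: 100 nM His-tagged BRCA1 BRCT with 100 nM TAMRA-labelled phospho-BACH1 decapeptide, phosphate buffer pH 7.3 with 150 mM NaCl, DTT, 0.01% Tween 20; 12 min RT. Binding inhibition seen as FP decrease.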
Hsp90 Hop PPI = qHTS Assay for Disrupters of an Hsp90 Co-Chaperone Interaction; Hsp90 C-terminal peptide / TPR2A (Hop) interaction, human; AlphaScreen TPR2A-His6 binding biotin-Hsp90 C-terminal peptide; Potency, µM (highest dose often 57 µM); actives 0.44% (n = 71,000); AID 595, 2007; active means well fitted curve in either direction with a large enough effect; inconclusive means small, poorly fitted or top-dose-only effect, or another doubt
DNA Pol III inh = qHTS Assay for Inhibitors of DNA Polymerase III Holoenzyme System. reconstituted DNA polymerase III holoenzyme replication, biochemical. Potency, µM (series often up to 57.1 µM). actives 0.25% (n = 71,000)
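Reconstituted *E. coli* holoenzyme (0.35 nM Pol III, 1 nM beta, 154 nM SSB, 2 nM primase) was preincubated with compound for 15 min at RT. Synthesis on 1.4 nM ssM13Gori ran 35 min, then was stopped with PicoGreen/EDTA and read as dsDNA fluorescence.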
YjeE inh = qHTS Assay for Inhibitors of YjeE. purified YjeE enzyme, qHTS inhibition assay. tRNA threonylcarbamoyladenosine biosynthesis protein TsaE (Escherichia coli (strain …. actives 0.05% (n = 71,000). Potency, µM
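Purified YjeE (10 uM) with BODIPY Texas Red-labeled ADP probe (2 uM); compounds pin-transferred, 15 min at room temperature. Binding inhibition read as decreased fluorescence polarization; ADP titration as control.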
BRCT PPI green = qHTS Assay for Inhibitors of BRCT-Phosphoprotein Interaction (Green Fluorophore); Breast cancer type 1 susceptibility protein (Homo sapiens), P38398; BRCA1 BRCT-phosphopeptide binding, green fluorescence polarization; Potency, µM (doses to about 76.9 µM), usual class: inhibitors; actives 0.05% (n = 75,000)
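Compounds were incubated for 12 min at room temperature with a complex of 100 nM fluorescein-tagged pBACH1 decapeptide and 250 nM His-tagged BRCT protein. Buffer was phosphate pH 7.3 with EDTA, DTT and Tween 20. Disruption of binding lowers the polarization signal.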
A number is an active result; 0 = inactive; ? = inconclusive; - = not tested or not shown; ! = not active in a repeat; [ ] = another dose, or the depositor's remark. Unless noted, the call rests on the fitted dose curve; in most records, active means well fitted curve in the direction sought with a large enough effect; inconclusive means small, poorly fitted or top-dose-only effect, or another doubt; inactive means no such curve, though single readings can be large; an effect the other way counts as inactive or inconclusive.

SMILES	15-hLO inh	BRCT inh red	Hsp90 Hop PPI	DNA Pol III inh	YjeE inh	BRCT PPI green
N#C/C(=C\c1ccc[nH]1)Sc1nc2ccccc2s1	16µM	0	0	0	0	0
CSc1ccc(C2NC(=O)c3c(sc4c3CCN(C)C4)N2)cc1 (configuration not stated)	?	0	0	0	0	0
O=C1CCCC2=C1C(c1ccco1)Nc1ccc3ccccc3c12 (configuration not stated)	?	0	0	25µM	0	0
C=C1C[C@@]23C[C@]1(O)CC[C@@H]2[C@]12C=C[C@@H](O)[C@@](C)(C(=O)O1)[C@@H]2[C@@H]3C(=O)O	-	-	0	0	0	-
O=C(O)[C@H]1C[C@H](C(=O)O)N1	0	0	?	0	0	0
CC(C)Nc1oc(-c2cccc3ccccc23)nc1C#N	4µM	0	0	0	0	0
O[C@@H](c1cc([C@@]23C[C@H]4CC[C@@H]2C[C@H](C4)C3)nc2c(Cl)cc(Cl)cc12)[C@@H]1CCCCN1	0[11.4 µM]	0[15.4 µM]	0[11 µM]	0[11.4 µM]	0	0[15.4 µM]
CN(C)CC(C)(C)CNC(=O)c1ccc(Cc2nc3ccccc3[nH]2)cc1	0	0	-	-	-	0
CC(=O)NC(c1ccco1)c1ccc2cccnc2c1O (configuration not stated)	0	0	7.9µM	0	0	0
NC1(C(=O)O)CCC1	0	0	0	0	0	0
c1ccc(-c2onc3cc4c(cc23)OCCO4)cc1	13µM	0	0	0	0	0
CC1(c2ccc3noc(-c4ccc(Cl)cc4)c3c2)OCCO1	0	0	0	0	0	0
COc1cc(-c2oc3cc(O)ccc3c(=O)c2O)ccc1O	13µM	0	-	-	-	0
CCOc1ccc2noc3c2c1C(=O)c1ccccc1-3	0	0	?	0	0	4µM
CCCCCCSC1=C(C#N)C(c2ccc(C)o2)CC(=O)N1 (configuration not stated)	25µM	0	0	0	0	0
COc1ccc(-c2nc3cnccn3c2Nc2ccc3c(c2)OCO3)cc1	0	0	?	0	0	0
Cc1cc2ccc(OC(=O)c3ccc(N=C(N)N)cc3)cc2oc1=O	?	0[15.4 µM]	0[11 µM]	0[11.4 µM]	0	0[15.4 µM]
CN(C)CN1C(=O)S/C(=C2/C(=O)N(CN(C)C)c3ccccc32)C1=O	0[11.4 µM]	0[15.4 µM]	0[11 µM]	0[11.4 µM]	0	0[15.4 µM]
COc1ccc(NC(=O)c2cc(-c3ccc(C)o3)nc3ccccc23)cc1OC	32µM	0	0	0	0	0
CCOC(=O)c1c(C)[nH]c(C=Nc2ccccc2)c1O	5µM	0	0	0	0	0
COC(=O)Cn1cc(C(=O)OC)c2ccccc21	0	0	0	0	0	0
CN1C[C@@H](O)[C@@H](O)[C@@H](O)[C@@H]1CO	-	-	0	0	0	-
O=C(/C=C\c1ccc(O)cc1)c1ccc(O)cc1O	?	0	0	0	0	0
COc1ccccc1-c1cc(C(=O)N2CCc3ccccc3C2)no1	0	0	?	0	0	0
CC1=CC(=O)C2=C(C)CC[C@@H]3[C@H](OC(=O)[C@H]3C)[C@H]12	-	-	0	0	0	-
SMILES	15-hLO inh	BRCT inh red	Hsp90 Hop PPI	DNA Pol III inh	YjeE inh	BRCT PPI green
O=S(=O)(O)c1cc(N=[N+]([O-])c2cc(S(=O)(=O)O)c3ccccc3c2)cc2ccccc12	4µM	0[15.4 µM]	0[11 µM]	0[11.4 µM]	0	0[15.4 µM]
COc1ccc(-c2oc3ccccc3c(=O)c2O)cc1	0	0	-	-	-	0
C[N+](C)(C)CC(=O)N/N=C\c1ccncc1	0[11.4 µM]	0[15.4 µM]	0[11 µM]	0[11.4 µM]	0	0[15.4 µM]
CC(C)C(=O)N(c1ccc2oc(=O)sc2c1)S(=O)(=O)c1cccs1	20µM	0	0	0	0	0
O=C(OCC1OC(OC(=O)c2cc(O)c(O)c(OC(=O)c3cc(O)c(O)c(O)c3)c2)[C@@H](OC(=O)c2cc(O)c(O)c(OC(=O)c3cc(O)c(O)c(O)c3)c2)C(OC(=O)c2cc(O)c(O)c(OC(=O)c3cc(O)c(O)c(O)c3)c2)C1OC(=O)c1cc(O)c(O)c(OC(=O)c2cc(O)c(O)c(O)c2)c1)c1cc(O)c(O)c(OC(=O)c2cc(O)c(O)c(O)c2)c1 (some centres not stated)	0.5µM	0	-	-	-	0[3.08 µM]
COc1ccc(-n2c(=O)c(-c3ccc(F)cc3)nc3cnc(N4CCOCC4)nc32)cc1	0	0	0	0	0	0
COc1ccc(-c2coc3cc(O)ccc3c2=O)c(OC)c1O	0	0	-	-	-	0
Cc1cc(C(=O)CSCCCn2c(=O)[nH]c3ccccc32)c(C)n1C	32µM	0	0	0	0	0
O=C(O)[C@H]([C@H]1NCCS1)N1C(=O)c2ccccc2C1=O	0[11.4 µM]	0[15.4 µM]	0[11 µM]	0[11.4 µM]	0	0[15.4 µM]
c1ccc(-c2nn3c(Cn4nnc5ccccc54)nnc3s2)cc1	?	0	0	0	0	0
CSc1oc(-c2ccco2)nc1S(=O)(=O)c1ccc(Br)cc1	0	0	0	0	0	0
CC(=O)C1=C(C)NC(SCC(=O)c2ccc(F)cc2)=C(C#N)C1c1ccco1 (configuration not stated)	20µM	0	0	0	0	0
NC(=O)c1sc(=S)n(-c2ccc(Br)cc2)c1N	10µM	0	?	0	0	0
CC(C)=CCCC(C)CCO (configuration not stated)	7.9µM	0	0	0	0	0
CCOc1ccc(OCC(=O)c2c(O)c3ccccc3oc2=O)cc1	16µM	0	?	0	0	0
COc1cc2c(cc1OC)-c1cc3nc4ccccc4nc3n1C(C)(C)C2	13µM	0	?	0	0	0
COC(=O)Cc1ccc(NC(=O)c2cccs2)cc1	0	0	0	0	0	0
NC(=S)c1ccc[n+]([C@@H]2O[C@@H](COP(=O)([O-])OP(=O)(O)OC[C@@H]3O[C@@H](n4cnc5c(N)ncnc54)[C@@H](OP(=O)(O)O)[C@H]3O)[C@@H](O)[C@H]2O)c1	?	0	0	0	0	0
CCc1ccc(C(=O)CSC2=C(C#N)C(c3ccco3)C(C(C)=O)=C(C)N2)cc1 (configuration not stated)	10µM	0	0	0	0	0
c1ccc2c(c1)nnn2Cc1nnc2sc(-c3ccc4c(c3)OCCO4)nn12	13µM	0	0	0	0	0
O=C(NCC1CCCO1)c1cc(-c2ccco2)nc2ccccc12 (configuration not stated)	0	0	0	32µM	0	0
Cn1cccc1Cc1nnc(SCC(=O)Nc2cccc(F)c2)n1CCc1ccccc1	?	0	0	0	0	0
O=C(Nc1cccs1)Nc1ccccc1Cl	13µM	0	0	0	0	0
COCCN(CCOC)C(=O)c1ccc(Cc2nc3ccccc3[nH]2)cc1	0	0	-	-	-	0
